Measured values taken from PubChem BioAssay AID686979 (National Center for Advancing Translational Sciences (NCATS), 2013).
Screen size: about 420,000 compounds; about 50,000 (12%) were called active. Inconclusive results (about 26%) are left out. The sample as a whole holds a higher share of actives than the screen did. Unmarked numbers belong to inactive results. Calls follow the shape of the dose curve; as a rule, active = well fitted inhibition curve with a large enough effect; inconclusive = small, poorly fitted or top-dose-only effect; inactive = flat fitted curve, though single readings scatter.
% is scaled to controls: 0 for no effect and ±100 for the full control effect; potency is read from the fitted curve at half-maximal effect.

Test: qHTS for Inhibitors of human tyrosyl-DNA phosphodiesterase 1 (TDP1): qHTS in cells in presence of CPT; also: nearly all actives have a fitted effect of over 55% in size
Settings: chicken DT40 Tdp1-/-;hTDP1 cells + 20 nM CPT, ATP luminescence, 48 h; series mostly up to 46.2 µM; activity change, negative = growth inhibition: at the top concentration
How it was run: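 Cell growth measured by CellTiter-Glo luminescence after a minimum 48 h, 37 C compound exposure with 20 nM CPT in Tdp1-knockout DT40 cells stably expressing hTDP1, seeded 400/well; qHTS titration format.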
With Cc1nc2ccc(C(=O)O)cc2[nH]1 the “activity change, negative = growth inhibition” value was 3.42%.
In the case of CCCc1cc(=O)[nH]c(SCC(=O)Nc2ccc(S(=O)(=O)N3CCCC3)cc2)n1, the “activity change, negative = growth inhibition” value is reported as 8.44%.
For COc1ccc(NC(=O)CC2COc3ccccc3O2)c(OC)c1 (stereo unspecified), the “activity change, negative = growth inhibition” value was -21%.
With CCOC(=O)N1CCN(C(=O)CN(c2ccc(C)c(C)c2)S(=O)(=O)c2ccccc2)CC1 the “activity change, negative = growth inhibition” value was -6.33%.
With O=C(Cn1nnc(-c2ccccc2)n1)NCc1ccc2c(c1)OCO2 the “activity change, negative = growth inhibition” value was -13.6%.
For Cc1ccc(NC(=O)c2oc3ccccc3c2NC(=O)Cc2cccs2)cc1, the “activity change, negative = growth inhibition” value was -14.1%.
With O=C(c1ccco1)N1CCC2(CC1)CCN(c1ncccn1)CC2 the Potency was “inactive”.
For CCOC(=O)C1CCN(C(=O)COc2cc(C)c(Br)c(C)c2)CC1, the “activity change, negative = growth inhibition” value was -20.6%.
With C=CCNCCCCOc1ccccc1 the “activity change, negative = growth inhibition” value was -25.9%.
In the case of CCCCN1CC(c2nc3ccccc3n2CCCCOc2ccc(C)cc2C)CC1=O (stereo unspecified), the Potency is reported as 7.31 µM (active).
In the case of O=[N+]([O-])c1ccc2[nH]c3c(c2c1)CCCC3O (stereo unspecified), the “activity change, negative = growth inhibition” value is reported as 2.97%.
In the case of CC1CCCCC1NC(=O)CSc1nnc(-c2ccncc2)n1CCCN(C)C (stereo unspecified), the “activity change, negative = growth inhibition” value is reported as 10.5%.
In the case of CC(C)CC(=O)NC(=S)Nc1ccc(F)cc1F, the “activity change, negative = growth inhibition” value is reported as -3.59%.
For N#Cc1ccc(/C=C2\CCn3c2nc2cc(C(=O)O)ccc2c3=O)cc1, the “activity change, negative = growth inhibition” value was -17.5%.
For COc1ccc(/C=C/C(=O)c2cc(Br)ccc(=O)c2O)cc1, the Potency was 14.6 µM (active).
For Cc1cccc(OCC(=O)NCCCNC(=O)c2ccccn2)c1, the “activity change, negative = growth inhibition” value was 12.5%.
For CC(C)(C)c1ccc(C(CC(=O)O)NS(=O)(=O)Cc2ccccc2)cc1 (stereo unspecified), the “activity change, negative = growth inhibition” value was -6.35%.
With C/C(=N/NC(=O)c1ccncc1)c1ccc2c(c1)OCO2 the “activity change, negative = growth inhibition” value was 1.21%.
For CCC(C(=O)NC1CCCC1)N(C(=O)Cn1nnc(-c2ccc(C)o2)n1)c1ccc(OC)c(OC)c1 (stereo unspecified), the “activity change, negative = growth inhibition” value was 4.9%.
With O=C1OC(c2ccc(Cl)cc2)=N/C1=C\c1cccnc1 the “activity change, negative = growth inhibition” value was -25.1%.
With COC(=O)c1cc(NC(=O)CC2C(=O)NCCN2C(=O)c2ccc(F)cc2)cc(C(=O)OC)c1 (stereo unspecified) the “activity change, negative = growth inhibition” value was -7.17%.
For CCOc1ccc(CNC(=O)C2CCCN(c3nnc(C)c4c(C)n(-c5ccccc5)nc34)C2)cc1 (stereo unspecified), the Potency was 13 µM (active).
With CS(=O)(=O)c1ccc(-c2nnc(NC(=O)c3ccc4c(c3)OCCO4)o2)cc1 the “activity change, negative = growth inhibition” value was -17.5%.
With CS(=O)(=O)c1ccc2nc(NC(=O)CN3CCCCCC3)sc2c1 the “activity change, negative = growth inhibition” value was -8.7%.
With COc1cn(CC(=O)Nc2cccc(C)c2C)c(CN2CCCCC2)cc1=O the “activity change, negative = growth inhibition” value was -3.13%.
For CCCCN1C(N)=NC[C@@H]1CC1CCCCC1, the Potency was 23.1 µM (active).
With COc1ccc(C2=NO[C@@H]3C(=O)N(Cc4ccccc4)C(=O)[C@H]23)cc1OC the “activity change, negative = growth inhibition” value was 3.64%.
For O=C(COC(=O)c1cncc(Br)c1)Nc1ccc(S(=O)(=O)N2CCOCC2)cc1, the “activity change, negative = growth inhibition” value was -19.1%.
In the case of COC(=O)N(C)C[C@@H]1OCc2cnnn2CCCC(=O)N([C@@H](C)CO)C[C@@H]1C, the “activity change, negative = growth inhibition” value is reported as -3.67%.
With CC(C)(C)Cc1nnc(NC(=O)c2cc(-c3ccccc3)nc3ccccc23)s1 the “activity change, negative = growth inhibition” value was 1.81%.
For COc1ccc(CCNC(=O)CCc2c(C)nc3c(c(C)nn3-c3ccc(C)c(C)c3)c2C)c(OC)c1OC, the “activity change, negative = growth inhibition” value was 1.23%.
In the case of Cn1c(=O)n(Cc2ccco2)c(=N)c2c3c(sc21)CCCC3, the “activity change, negative = growth inhibition” value is reported as -26.4%.
With CCNc1ncc2nc(CCc3ccccc3)c(=O)n(-c3ccc(OC)cc3)c2n1 the “activity change, negative = growth inhibition” value was 9.73%.
In the case of CC(=O)Nc1c2c(nn1-c1ccc(C)cc1C)CS(=O)C2 (stereo unspecified), the “activity change, negative = growth inhibition” value is reported as 7.09%.
In the case of CC(NS(=O)(=O)c1ccc(OCC(=O)N2CCCC2)cc1)c1ccccc1 (stereo unspecified), the “activity change, negative = growth inhibition” value is reported as -4.52%.
For CCc1nn(CCCC(=O)NCc2ccccc2OC)c(=O)c2cc3occc3n12, the “activity change, negative = growth inhibition” value was -20.1%.
With O=C(NC(=S)Nc1cc(C(F)(F)F)ccc1N1CCOCC1)c1ccc(-c2cccc(Cl)c2)o1 the “activity change, negative = growth inhibition” value was -17.4%.
In the case of Cc1cccc(C(=O)Nc2ccc(Oc3cnccn3)cc2)c1, the “activity change, negative = growth inhibition” value is reported as -11.8%.
With CC1(c2ccc(Cl)cc2)NC(=O)N(CC(=O)c2ccc3c(c2)OCO3)C1=O (stereo unspecified) the “activity change, negative = growth inhibition” value was -26.1%.
For O=C(NC1CCCC1)C(=O)c1c[nH]c2ccccc12, the “activity change, negative = growth inhibition” value was -2.79%.
With NS(=O)(=O)c1cccc(NC(=O)CC23CC4CC(CC(Br)(C4)C2)C3)c1 the “activity change, negative = growth inhibition” value was -5.01%.
For C#CCOCCOCCOCCNc1nc(N2CCN(C(=O)CCCCCCCCCCNC(=O)[C@H](CCCCN)n3cc(C)nn3)CC2)nc(N2CCN(C(=O)CCCCCCCCCCNC(=O)[C@H](CO)n3cc(CCCSC)nn3)CC2)n1, the Potency was 14.6 µM (active).
For C=CCC1=C/C(=C\c2c(N)n3nc(CC(=O)N4CCOCC4)sc3nc2=O)C=C(OC)C1=O, the Potency was “inactive”.
In the case of Cc1cccc(CN2CCC(n3nccc3NC(=O)c3ccccc3C)CC2)n1, the “activity change, negative = growth inhibition” value is reported as -19.4%.
For O=c1[nH]c(N2CCOCC2)nc2ccccc12, the “activity change, negative = growth inhibition” value was -13%.
For COc1ccccc1C(CNC(=O)c1ccc(C)c(S(=O)(=O)N2CCCCC2)c1)N(C)C (stereo unspecified), the Potency was “inactive”.
With NC(=O)C1CCN(C(=O)c2cc(S(=O)(=O)N3CCN(c4ccccc4)CC3)ccc2Cl)CC1 the Potency was 10.3 µM (active).
In the case of CCCNC(=O)C1(C)CCN(C(=O)c2ccc(F)cc2Cl)C1 (stereo unspecified), the “activity change, negative = growth inhibition” value is reported as -2.93%.
In the case of Cn1nccc1C(=O)NCC1CCC2(CCN(Cc3c(O)ccc4ccccc34)CC2)O1 (stereo unspecified), the “activity change, negative = growth inhibition” value is reported as -24.3%.
For COc1ccc(N(CC(=O)NC2CCCC2)C(=O)CS(=O)CC(=O)Nc2ccc3c(c2)OCO3)cc1 (stereo unspecified), the “activity change, negative = growth inhibition” value was -3.24%.
In the case of Cc1ccn2c(=O)c(NC(=O)c3cccc4ccccc34)c(C)nc2c1, the “activity change, negative = growth inhibition” value is reported as -23.8%.
For CCOc1ccc(C(=O)Nc2cccc(SC)c2)cc1, the Potency was 6.51 µM (active).
With COC(=O)[C@]1(S(=O)(=O)c2ccccc2)C[C@@H]2ON=C(c3ccc(OC)cc3)[C@@H]2C1 the “activity change, negative = growth inhibition” value was -13.2%.
For Cn1c(=O)n(Cc2c(F)cccc2Cl)c(=O)c2c1nc1n2CCN1c1ccc(F)cc1, the “activity change, negative = growth inhibition” value was -6.42%.
With O=C(CCN1CCc2ccccc2C(O)(c2ccccc2)C1)c1ccc2c(c1)OCCO2 (stereo unspecified) the Potency was 2.31 µM (active).
For C/C(=N\NC(=O)c1cccc([N+](=O)[O-])c1)c1cccnc1, the “activity change, negative = growth inhibition” value was 3.86%.
In the case of CCOCCCNCc1ccc(OCc2ccc(F)cc2)c(OC)c1, the “activity change, negative = growth inhibition” value is reported as -17.6%.
In the case of CCCCc1nc2ccc(F)cc2cc1C, the “activity change, negative = growth inhibition” value is reported as -17.5%.
In the case of CC(C)c1ccc(Cn2c(COc3ccccc3)nc3ccccc32)cc1, the Potency is reported as 18.4 µM (active).
In the case of COc1ccc(N(C)S(=O)(=O)c2cccc3nsnc23)cc1, the “activity change, negative = growth inhibition” value is reported as 11.3%.
In the case of COc1ccccc1NC(=S)N1CCN(c2ccc(F)cc2)CC1, the “activity change, negative = growth inhibition” value is reported as -1.31%.
With CCOc1ccccc1C(=O)Nc1ccc2c(c1)N(C)C(=O)c1ccccc1S2 the Potency was 4.61 µM (active).
For O=C(CCN1Cc2ccccc2OC(c2ccccc2)C1)N[C@@H]1CS(=O)(=O)C[C@H]1O (stereo partly specified), the activity change, negative = growth inhibition was 2.04% [at 9.04 µM].
In the case of CCN(C(=O)COC(=O)c1sccc1C)c1c(N)n(Cc2ccccc2)c(=O)[nH]c1=O, the “activity change, negative = growth inhibition” value is reported as -1.38%.
Compound Cc1[nH]c2c(C(=O)NCC3Cc4cccc(-c5cccnc5)c4O3)cccc2c1C (stereo unspecified) has an activity change, negative = growth inhibition of -3.45% [at 9.04 µM].
With CC1CC(=S)Nc2ccccc2N1Cc1ccccc1 (stereo unspecified) the “activity change, negative = growth inhibition” value was -2.65%.
